In the library only some 9.4% were active in any assay of this set; here they are far more common.
ELG1 genotoxic – qHTS screen for small molecules that induce genotoxicity in human embryonic kidney (HEK293T) cells expressing luciferase-tagged ELG1 | 330,000 compounds, 1.3% hits | Potency, µM (top dose mostly 46 µM), inactives show at the top dose activity change, positive = activation, hits mostly activators | HEK293T ELG1-luciferase reporter, luminescence, 16 h; further: % of control where 0% means no effect; nearly all actives have a fitted effect of over 60% in size
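Genotoxic stress is detected as increased luminescence from luciferase-tagged ELG1 in HEK293T cells, measured with ONE-Glo after a 16 hr treatment at 37 °C.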
Rab9 promoter act – qHTS Assay for Rab9 Promoter Activators | Huh7 Rab9 promoter-luciferase reporter, luminescence, 24 h | Potency, µM (highest dose often 9.22 µM), inactives show top-dose activation, negative = inhibition, hits mostly activators | 320,000 compounds, 2.8% hits | AID 485297, 2010; further: % of control where 0% means no effect; nearly all actives have a fitted effect of over 60% in size
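Huh7 cells stably carrying Rab9 promoter–luciferase reporter, plated 1500 cells/well, compound added after 2 h and incubated 24 h at 37 °C; luciferase luminescence then read after 10 min with detection reagent.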
ELG1 repair inh – qHTS screen for small molecules that inhibit ELG1-dependent DNA repair in human embryonic kidney (HEK293T) cells expressing luciferase-tagged ELG1; AID 504467, 2011; HEK293T ELG1-luciferase reporter, luminescence, 16 h; DNA damage induced by 5-fluorouridine; Potency, µM (series often up to 46.1 µM), without a hit: at the highest dose activity change, negative = inhibition, actives largely listed as inhibitors; 330,000 compounds, 2.3% hits; further: on the % scale 0 is the no-effect control and ±100 the full control effect; nearly all actives have a fitted effect of over 55% in size
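HEK293T cells expressing luciferase-tagged ELG1 (2,000/well) received 5-Fluorouridine plus compound or DMSO for 16 hr at 37 °C. Luciferase was read by ONE-Glo luminescence after 30 min at room temperature.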
SMN2 splice up – qHTS Assay for Enhancers of SMN2 Splice Variant Expression; HEK293 SMN2-luciferase splicing reporter, luminescence, 30-36 h; Potency, µM (top dose mostly 46.1 µM), without a hit: at the top dose activity change, positive = activation, actives largely listed as activators; 210,000 compounds, 2.8% hits; further: % of control where 0% means no effect; nearly all actives have a fitted effect of over 55% in size
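qHTS luciferase splicing reporter: luminescence rises when SMN2 exon 7 is included in transfected HEK293 cells. Compound exposure lasted 30-36 h at 37C, with 4.5 mM final sodium butyrate as control, followed by a ONE-Glo read.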
FLuc modulator – qHTS profiling assay for firefly luciferase inhibitor/activator using purifed enzyme and Km concentrations of substrates (counterscreen for miR-21 project). Potency, µM (series often up to 57.5 µM), without a hit: top-dose activity change, negative = inhibition, most hits filed as inhibitors. Luciferin 4-monooxygenase (Photinus pyralis), P08659. 360,000 compounds, 6.9% hits. purified FLuc, Km substrates, luminescence inhibition;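 further: plate controls were vehicle for no effect and reference inhibitor for full effect; nearly all actives have a fitted effect of over 55% in size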
Target sequence (P08659 whole entry, looked up): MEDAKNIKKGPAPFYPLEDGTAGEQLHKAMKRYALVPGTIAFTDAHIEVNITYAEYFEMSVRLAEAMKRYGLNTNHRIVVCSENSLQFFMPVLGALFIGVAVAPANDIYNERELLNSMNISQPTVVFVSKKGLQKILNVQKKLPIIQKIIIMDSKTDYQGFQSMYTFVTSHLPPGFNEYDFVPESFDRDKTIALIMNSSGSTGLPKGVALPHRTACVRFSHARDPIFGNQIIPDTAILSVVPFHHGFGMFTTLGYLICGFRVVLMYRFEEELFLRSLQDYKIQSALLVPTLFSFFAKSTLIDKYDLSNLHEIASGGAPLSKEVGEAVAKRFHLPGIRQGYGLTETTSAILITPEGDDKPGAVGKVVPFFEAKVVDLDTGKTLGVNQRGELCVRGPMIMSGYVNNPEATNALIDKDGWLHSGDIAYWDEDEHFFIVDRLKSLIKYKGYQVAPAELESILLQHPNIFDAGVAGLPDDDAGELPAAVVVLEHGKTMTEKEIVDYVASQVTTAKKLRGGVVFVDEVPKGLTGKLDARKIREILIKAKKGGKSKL
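Purified P. pyralis luciferase, 10 nM final, with Km-level 10 uM D-luciferin and 10 uM ATP in 50 mM Tris acetate pH 7.5, 10 mM Mg acetate, 0.01% Tween-20, 0.05% BSA; 6-point qHTS titration about 60 µM downward; luminescence read.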
NPC1 promoter act – qHTS Assay for NPC1 Promoter Activators; Huh7 NPC1 promoter luciferase reporter, 24 h; Potency, µM (highest dose often 9.22 µM), without a hit: top-dose activation, most hits filed as activators; 320,000 compounds, 2.4% hits; further: % of control where 0% means no effect; nearly all actives have a fitted effect of over 60% in size
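NPC1 promoter–luciferase Huh7 cells; 24 h compound; luminescence.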
* hit, by the source's call; ? = inconclusive; · = not tested or not shown; [ ] = dose if it differs, or a comment. The call rests on the fitted dose curve; in most records, active means well fitted curve in the direction sought with a large enough effect; inconclusive means small, poorly fitted or top-dose-only effect, or another doubt; inactive means no such curve, though single readings can be large; an effect the other way counts as inactive or inconclusive. Potency means the concentration at half of the fitted maximal effect.

SMILES | ELG1 genotoxic | Rab9 promoter act | ELG1 repair inh | SMN2 splice up | FLuc modulator | NPC1 promoter act
O=C(Cn1ccn(-c2ccc(F)cc2)c(=O)c1=O)Nc1ccc(F)cc1 | · | · | · | · | -2% | ·
CC/C=C\C[C@H](O)/C=C/C=C\C/C=C\C/C=C\CCCC(=O)O | · | · | · | -7% | · | ·
CC(C)(C(O)c1ccc([N+](=O)[O-])cc1)[N+](=O)[O-] (centres undefined) | · | · | · | -3% | · | ·
CCCCc1nc2c(c3c1C[C@H](C)OC3)CN(C(=O)NCCCC(=O)OCC)CC2 | · | · | · | 3%[9.22 µM] | · | ·
C/C(=N\NC(=O)CSc1nc(C)[nH]c1[N+](=O)[O-])c1ccc(F)cc1 | -6% | ? | ? | · | 15µM* | 24%
COc1ccc(N/N=C(\C#N)C(=O)NCCc2ccc(OC)c(OC)c2)cc1 | 8% | 2% | -23% | · | -12% | -1%
O=C(c1cccc(COc2cccc3ccccc23)c1)N1CCCC1 | 15% | 2.5µM* | ? | 22µM* | 17µM* | ?
Cc1c(Cl)cccc1NC(=O)CN1C(=O)COc2ccc(S(=O)(=O)N3CCCCCC3)cc21 | · | · | · | · | 0% | ·
O=C(O)c1cccc(C[C@H](Br)C(=O)O)c1 | · | · | · | 0%[9.22 µM] | · | ·
Oc1ccc(-c2csc(Nc3ccccn3)n2)c(O)c1 | 9.2µM* | 3.2µM* | ? | · | 4.8µM* | 1.8µM*
CCOc1ncccc1C(=O)Nc1ccc(F)c(F)c1 | -5% | 7% | 8% | 2% | -6% | -1%
CCc1ccc(NC(=O)CSc2nc3cc(C(=O)OC)ccc3c(=O)n2Cc2ccco2)cc1 | 2% | -2% | ? | -11% | -2% | -3%
O=C(c1ccco1)N1CCC2(CC1)CN(c1cccc(-c3ccccc3)c1)C2 | · | · | · | -47% | · | ·
O=C(NC(=S)Nc1nc2c(s1)CCCC2)c1ccccc1 | 5.2µM* | ? | ? | 2µM* | 3.4µM* | 4µM*
COc1cccc(CN(C(=O)c2oc3ccccc3c2C)C2CCS(=O)(=O)C2)c1 (centres undefined) | · | · | · | -4% | 3% | ·
COC(=O)c1cnc(SCC(=O)c2ccccc2)n1C | ? | 1.1µM* | ? | · | 3.4µM* | 1µM*
CCN(CC)C(=O)COc1ccc2oc(-c3ccco3)cc(=O)c2c1 | 10% | 27% | ? | · | 15µM* | 14%
CC(=O)Nc1ccc(NC(=O)CSc2nnc(NC(=O)c3cccc(F)c3)s2)cc1 | ? | 3.2µM* | ? | · | 0.67µM* | ?
Cc1nc(-c2ccc(C(=O)N3CCCC3)cc2)cs1 | -6% | 2.8µM* | ? | · | ? | ?
COc1ncc2nc(-c3ccc(F)cc3)c(=O)n(C[C@H]3CCCO3)c2n1 | · | · | · | -14% | · | ·
COc1cccc(N/C=C/C(=O)c2ccc(Cl)cc2)c1 | 1.2µM* | 0.5µM* | ? | 4.5µM* | 0.54µM* | 0.5µM*
O=C(Nc1ccc(-c2ccccc2)cc1)c1ccco1 | 9% | 1% | 7% | -4% | 4% | -4%
O=C(Nc1ccc2nc(SCC(=O)N3CCCC3)sc2c1)c1ccccc1 | · | · | · | · | -19% | ·
Cc1ccc(NC(=O)Cn2c(=O)n(Cc3ccco3)c(=N)c3c4c(sc32)COC(C)(C)C4)cc1 | -11% | -2% | ? | 28% | 0% | 2%
Cc1cc(C(=O)N/N=C/C=C/c2ccc3c(c2)OCO3)n[nH]1 | 5% | 6% | 5% | -13% | 15µM* | 1%
